Assay outcomes deposited in PubChem by several laboratories.
A selection: hits, their analogues and other compounds. The true share with any hit is near 4.7%.
EBV LMP1 NFkB – EBV LMP1-driven NF-kappaB luciferase reporter inhibitors, primary screen, cell-based, luminescence, single point | LMP1-induced NF-kappaB luciferase reporter cells | inhibition, % at 12.5 µM | actives 0.69% (n = 350,000); in the data active = inhibition above about 41%; inconclusive = no clear call, values can overlap the other calls;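 also: 0% = neutral control wells and 100% = reference inhibitor control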
TWEAK-Fn14 inh – inhibitors of TWEAK-Fn14 signaling, primary screen, luciferase reporter cells, uHTS; TWEAK-stimulated Fn14 reporter cells, luciferase luminescence, 8 h; inhibition, % at 10 µM; actives 2% (n = 360,000); in the data active = inhibition above about 50%
TROY NFkB inh – inhibitors of TROY-driven NF-kB signaling, primary screen, Q293 LMP1-TROYcd cells, NF-kB luciferase, uHTS; Q293 LMP1-TROYcd NF-kB luciferase reporter, 4 h; inhibition, % at 10 µM; actives 0.98% (n = 360,000);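 active = compounds whose plate-normalised and pattern-corrected inhibition of the luciferase reporter signal at the single screening dose is 50% or more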
HSP90 refold inh – HSP90 inhibitors, primary screen, cell lysate, luminescence | Heat shock protein HSP 90 (rabbit reticulocyte lysate; luciferase refolding) | Rabbit reticulocyte lysate, luciferase refolding luminescence, 3 h | inhibition, % at 5.6 µM | actives 0.91% (n = 290,000) | AID 1789, 2009;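 active = inhibition above the screen-wide mean plus 3 SD, computed separately per campaign, cut at about 16% in these data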;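 also: 0% = DMSO wells and 100% = 60 µM geldanamycin wells; inhibitors lower the luminescence because luciferase stays unfolded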
HSF1 inhib – HSF1 inhibitors in luciferase reporter cells, primary screen, cell-based, NIH3T3, luminescence | activity change, negative = inhibition, % at 7.5 µM (by protocol) | NIH3T3-HGL HSE-luciferase, MG132-induced, luminescence 8 h; active compounds read low | actives 0.77% (n = 300,000) | AID 2098, 2009;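 active = more than half of replicate wells show activity change below -50%, luminescence cut by over half; inconclusive = some wells, but at most half, below -50%; inactive = no replicate well below -50%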;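 also: luciferase reports HSF-1 transcriptional activity via heat shock element; 0% = median of DMSO wells and -100% = zero luminescence signal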
HSF1 activator – HSF-1 activators, primary screen, NIH3T3-HGL cells, MG132 stress, luminescence, single point | actives 1.7% (n = 300,000) | AID 504408, 2011 | NIH3T3-HGL HSF-1 luciferase reporter, 8 h; 100% = twice DMSO control signal | activation, % at 9 µM;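 active = mean replicate activation of at least 50% with a set share of replicates each reaching 50%; inconclusive = only one of those two conditions met; inactive = mean below 50% and too few replicates reaching it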;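 also: 0% = median of the neutral control wells and 100% = twice that signal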
* marks the source's active call; other numbers are inactive results; ? = inconclusive; · = no result shown.

SMILES	EBV LMP1 NFkB	TWEAK-Fn14 inh	TROY NFkB inh	HSP90 refold inh	HSF1 inhib	HSF1 activator
O=C1C(Cl)=C(N2CCCCC2)C(=O)C(Cl)=C1c1cnc(N2CCCCC2)s1	18	51*	34	0	-7	-3
CCCC(=O)N1CCC1(C)C(=O)Nc1cc(OC)ccc1OC (stereo not given)	·	-2	-7	·	·	·
COc1ccccc1Cn1c(=O)c2ccccc2n2c(Sc3ncnc4sccc34)nnc12	13	89*	47	0	16	21
Oc1ccc(/C=N/N(c2ccccc2)c2ccccc2)cc1O	-3	23	10	0	33	83*
Cc1ccccc1C1N=C2Oc3ccccc3C=C2C(=O)N1 (stereo not given)	·	18	10	·	·	·
COc1ccc(C#CC2=CC(=O)CC(C)(C)C2)cc1	-7	-19	-35	·	·	·
Cc1ccc(C(=O)NC(=S)NCC2CCCO2)cc1 (stereo not given)	-40	-25	-16	-1	40	89*
Brc1ccc(C2=Nn3c(nnc3-c3n[nH]c4c3CCC4)SC2)cc1	26	60*	20	-1	3	-2
COc1ccc(-c2cc(C(=O)N3CCCCCC3)c3ccccc3n2)c(OC)c1	2	4	9	2	26	79*
Cc1coc2c(C)c3oc(=O)c(CCC(=O)N[C@H](C(=O)O)C(C)C)c(C)c3cc12	2	-16	-3	·	·	·
COc1ccc(/C=N/Nc2nc3ccccc3[nH]2)cc1OC	-5	-10	-64	5	324	369*
CC(=O)NCCNc1nc2cc(-c3ccc4c(ccn4C)c3)sc2c(=O)n1C	·	12	-22	·	·	·
COc1ccc(/C=C/C(=O)c2cccc(-n3cnnn3)c2)cc1O	7	2	3	5	27	57*
O=C1C(c2ccnc3ccccc23)=C(O)c2ccccc21	6	94*	59*	10	-11	-3
CCCCCCCN(C(=O)CCl)c1ccccc1C	-1	46	-6	4	34	94*
O=C1C=C(O)CC2(CCCCC2)C1	·	-12	0	·	·	·
Cc1nc2cc(NC(=O)N3c4ccccc4CC3C)ccc2n1C (stereo not given)	-6	57*	39	13	·	·
CCOC(=O)c1ccc(CNC(=O)C2CCC(=O)N(Cc3cccc(OC)c3)C2)o1 (stereo not given)	-12	-7	11	2	-3	-5
O=C(Nc1ccc(F)cc1)N1CCCCCC1	0	-9	-2	4	5	7
CCCn1nnc(NC(=O)c2ccc(OC)cc2)n1	-6	-4	-9	4	8	33
COc1ccc(C)cc1S(=O)(=O)Nc1ccc2c(c1)OCCO2	5	2	-1	3	-4	-16
Cc1cc2sc(NC(=O)c3ccco3)nc2cc1Cl	-44	35	-31	4	37	66*
Nc1cc[n+](CC(=O)Nc2ccccc2)cc1	-5	-32	-19	0	26	56*
Clc1cccc(Nc2ncnc3c2cnn3-c2ccccc2)c1	-17	43	1	·	21	47
O=C(c1ccc(Cl)cc1Cl)N1CCOCC1	2	-17	-1	·	·	·
COC(=O)[C@]12CCCCC=C1N(Cc1ccccc1)C(=O)[C@H](CC(=O)NCC1CCCCC1)C2	·	22	9	·	·	·
COCCCNC(=O)CSc1c2c(nc3ccc(Cl)cc13)CCCC2	-27	2	21	8	37	40
Cc1csc(=O)n1CCC(=O)OCC(=O)NCc1ccccc1	-3	0	12	·	·	·
Cc1nc(N)sc1-c1csc(Nc2ccccn2)n1	-13	11	-6	5	-16	-11
